According to ChEMBL document CHEMBL3988442, “University of Dundee, Small-Polar-MMV Screening Library” (2021):
For some of these results: Results with a measured potency or affinity are listed apart.

Tests used:
Parameters in all cases: scale not given: direction of the effect not stated beside the values
[1] = target: Protein translocase subunit SecA (Escherichia coli (strain K12)) (UniProt P10408); experiment: Assay to Identify E. coli SecA ATPase Inhibitors; assay type: functional; settings: 30 µM
Protein translocase subunit SecA (Escherichia coli (strain K12)), sequence (P10408 whole entry): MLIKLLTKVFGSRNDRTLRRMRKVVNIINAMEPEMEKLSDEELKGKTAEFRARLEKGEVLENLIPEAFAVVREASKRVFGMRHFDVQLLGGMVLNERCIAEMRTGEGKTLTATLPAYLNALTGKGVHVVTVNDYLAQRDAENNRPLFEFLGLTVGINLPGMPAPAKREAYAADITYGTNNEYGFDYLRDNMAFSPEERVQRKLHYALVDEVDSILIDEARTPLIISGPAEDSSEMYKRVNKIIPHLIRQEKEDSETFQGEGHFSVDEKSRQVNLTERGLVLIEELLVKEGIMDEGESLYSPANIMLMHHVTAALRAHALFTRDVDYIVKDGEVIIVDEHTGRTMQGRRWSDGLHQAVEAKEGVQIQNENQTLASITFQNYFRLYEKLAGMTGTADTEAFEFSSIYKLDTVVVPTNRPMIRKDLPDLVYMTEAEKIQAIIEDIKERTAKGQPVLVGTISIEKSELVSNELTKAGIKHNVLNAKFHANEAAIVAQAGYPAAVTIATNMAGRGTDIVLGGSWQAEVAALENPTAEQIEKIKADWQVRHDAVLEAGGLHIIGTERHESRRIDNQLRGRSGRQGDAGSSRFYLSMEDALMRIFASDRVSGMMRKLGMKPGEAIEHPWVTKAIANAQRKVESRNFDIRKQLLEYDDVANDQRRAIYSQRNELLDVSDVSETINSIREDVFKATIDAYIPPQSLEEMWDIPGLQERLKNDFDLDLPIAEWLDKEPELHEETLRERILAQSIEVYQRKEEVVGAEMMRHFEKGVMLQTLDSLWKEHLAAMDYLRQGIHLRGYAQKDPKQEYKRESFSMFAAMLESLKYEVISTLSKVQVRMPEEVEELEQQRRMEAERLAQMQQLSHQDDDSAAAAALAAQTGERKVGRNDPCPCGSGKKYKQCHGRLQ

[2] = target: T1, Ubiquitin-activating enzyme e1, putative (Leishmania donovani (strain BPK282A1)) (UniProt E9BSI1); experiment: Leishmania donovani Ubiquitin Activating Enzyme (LdE1); assay type: functional; settings: 30 µM
T1 sequence (whole entry): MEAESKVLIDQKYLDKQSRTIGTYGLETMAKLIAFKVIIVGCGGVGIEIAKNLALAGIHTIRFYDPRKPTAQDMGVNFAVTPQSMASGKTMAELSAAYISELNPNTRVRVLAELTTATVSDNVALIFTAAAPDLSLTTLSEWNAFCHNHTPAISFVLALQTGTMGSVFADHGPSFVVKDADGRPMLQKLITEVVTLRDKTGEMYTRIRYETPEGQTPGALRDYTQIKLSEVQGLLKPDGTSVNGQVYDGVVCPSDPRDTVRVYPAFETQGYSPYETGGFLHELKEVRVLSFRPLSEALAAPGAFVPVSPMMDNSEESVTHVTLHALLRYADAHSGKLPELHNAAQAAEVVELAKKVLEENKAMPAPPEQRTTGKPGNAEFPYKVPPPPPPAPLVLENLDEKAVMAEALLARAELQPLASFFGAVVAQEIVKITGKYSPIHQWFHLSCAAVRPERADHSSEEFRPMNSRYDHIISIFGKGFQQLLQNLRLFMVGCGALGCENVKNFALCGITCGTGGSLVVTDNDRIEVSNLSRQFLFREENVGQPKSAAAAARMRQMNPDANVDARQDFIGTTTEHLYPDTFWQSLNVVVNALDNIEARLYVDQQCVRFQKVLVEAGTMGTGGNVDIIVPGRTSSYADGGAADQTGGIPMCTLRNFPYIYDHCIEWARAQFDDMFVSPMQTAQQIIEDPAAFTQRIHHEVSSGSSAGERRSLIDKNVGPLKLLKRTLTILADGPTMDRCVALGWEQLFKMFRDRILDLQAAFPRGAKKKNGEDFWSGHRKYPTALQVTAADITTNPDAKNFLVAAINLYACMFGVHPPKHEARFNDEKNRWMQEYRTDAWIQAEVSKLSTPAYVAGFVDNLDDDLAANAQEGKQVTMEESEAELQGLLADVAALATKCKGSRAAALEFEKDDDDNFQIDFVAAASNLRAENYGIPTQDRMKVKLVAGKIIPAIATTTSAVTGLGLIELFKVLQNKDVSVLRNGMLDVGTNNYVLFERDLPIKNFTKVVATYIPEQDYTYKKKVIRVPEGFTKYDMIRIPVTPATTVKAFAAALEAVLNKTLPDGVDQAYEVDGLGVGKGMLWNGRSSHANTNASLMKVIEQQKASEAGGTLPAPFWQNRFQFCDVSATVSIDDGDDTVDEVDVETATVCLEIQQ

[3] = target: Sialic acid-binding Ig-like lectin 9 (Homo sapiens) (UniProt Q9Y336); experiment: Hs-Siglec9 ALPHAscreen SOP 20170721; settings: 10 µM
Sialic acid-binding Ig-like lectin 9 (Homo sapiens), sequence (Q9Y336 whole entry): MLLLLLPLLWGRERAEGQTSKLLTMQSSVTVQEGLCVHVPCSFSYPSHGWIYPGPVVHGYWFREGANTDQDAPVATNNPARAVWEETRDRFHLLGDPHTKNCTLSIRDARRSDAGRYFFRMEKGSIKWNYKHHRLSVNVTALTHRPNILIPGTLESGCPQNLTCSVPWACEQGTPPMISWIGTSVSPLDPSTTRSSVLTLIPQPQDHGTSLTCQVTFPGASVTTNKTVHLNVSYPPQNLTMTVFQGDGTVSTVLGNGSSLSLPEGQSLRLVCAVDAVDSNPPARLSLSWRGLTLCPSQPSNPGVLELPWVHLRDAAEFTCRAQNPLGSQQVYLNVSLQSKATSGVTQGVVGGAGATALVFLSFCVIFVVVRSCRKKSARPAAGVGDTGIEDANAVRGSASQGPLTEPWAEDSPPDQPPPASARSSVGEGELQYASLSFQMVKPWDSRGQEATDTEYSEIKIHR

Trypanosoma cruzi = experiment: Trypanosoma cruzi phosphomannomutase and mannose-1-phosphate guanylyltransferase assay; assay type: functional; settings: 10 µM
[4] = target: T2, Arginase-2, mitochondrial (Homo sapiens) (UniProt P78540); experiment: in vitro enzyme assay to detect the production of urea directly proportional to the activity of Arginase II; assay type: functional; settings: 33.3 µM; further: in the data most compounds retested in dose-response had high values
T2 sequence (whole entry): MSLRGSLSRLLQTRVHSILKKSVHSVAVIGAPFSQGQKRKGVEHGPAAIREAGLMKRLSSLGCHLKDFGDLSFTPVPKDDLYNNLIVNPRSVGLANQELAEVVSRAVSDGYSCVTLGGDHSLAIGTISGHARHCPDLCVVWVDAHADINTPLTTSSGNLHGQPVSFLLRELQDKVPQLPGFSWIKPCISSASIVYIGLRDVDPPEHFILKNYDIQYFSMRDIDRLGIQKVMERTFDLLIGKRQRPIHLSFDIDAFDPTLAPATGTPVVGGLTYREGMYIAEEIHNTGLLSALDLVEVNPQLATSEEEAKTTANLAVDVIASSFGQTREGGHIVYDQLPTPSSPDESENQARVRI

[5] = target: T3, Proteasome subunit beta (Trypanosoma cruzi) (UniProt O96673); experiment: Trypanosoma cruzi proteasome chymotrypsin-like activity (TcProtChymo) assay.; further: in the data most compounds retested in dose-response had high values; assay type: functional; settings: 9.37 µM
T3 sequence (whole entry): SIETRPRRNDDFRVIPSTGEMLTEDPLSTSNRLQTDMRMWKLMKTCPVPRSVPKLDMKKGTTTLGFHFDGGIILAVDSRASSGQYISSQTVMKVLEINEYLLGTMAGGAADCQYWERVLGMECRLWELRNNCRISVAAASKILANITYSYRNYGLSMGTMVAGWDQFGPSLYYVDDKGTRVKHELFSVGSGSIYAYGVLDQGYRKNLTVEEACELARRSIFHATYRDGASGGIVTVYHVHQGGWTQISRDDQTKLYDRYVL

Homo sapiens = organism: Homo sapiens; experiment: To identify inhibition of the IFN signalling (Jak-Stat) pathway via expression of an eGFP reporter gene under the control of an IFN-stimulated response element (ISRE) containing MxA promoter.; assay type: functional; settings: 30 µM
[6] = target: T4, Tyrosyl-tRNA synthetase, putative (Trypanosoma cruzi (strain CL Brener)) (UniProt Q4DSP6); experiment: Trypanosoma cruzi tyrosyl tRNA synthetase (TcYRS) _High Tyrosine SOP; assay type: functional; settings: 30 µM; further: in the data most compounds retested in dose-response had high values
T4 sequence (whole entry): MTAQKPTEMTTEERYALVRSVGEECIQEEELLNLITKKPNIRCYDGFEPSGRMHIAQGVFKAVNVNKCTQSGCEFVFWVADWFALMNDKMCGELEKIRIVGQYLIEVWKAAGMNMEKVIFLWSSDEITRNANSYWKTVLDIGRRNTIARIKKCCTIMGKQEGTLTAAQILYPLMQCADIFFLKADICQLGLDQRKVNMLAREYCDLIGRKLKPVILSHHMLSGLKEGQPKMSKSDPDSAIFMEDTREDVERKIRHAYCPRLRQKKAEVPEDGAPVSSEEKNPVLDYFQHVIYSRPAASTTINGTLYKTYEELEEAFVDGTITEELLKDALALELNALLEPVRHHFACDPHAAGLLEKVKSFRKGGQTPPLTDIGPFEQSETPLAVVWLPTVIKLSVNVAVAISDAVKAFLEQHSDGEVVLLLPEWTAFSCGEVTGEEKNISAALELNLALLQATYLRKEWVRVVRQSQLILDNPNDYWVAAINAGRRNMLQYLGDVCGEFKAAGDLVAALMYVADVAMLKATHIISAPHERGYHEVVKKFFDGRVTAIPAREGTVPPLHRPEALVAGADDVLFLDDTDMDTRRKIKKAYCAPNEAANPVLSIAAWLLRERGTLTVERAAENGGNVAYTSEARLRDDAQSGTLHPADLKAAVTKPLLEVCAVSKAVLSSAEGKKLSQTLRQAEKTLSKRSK

[7] = target: T4, Tyrosyl-tRNA synthetase, putative (Trypanosoma cruzi (strain CL Brener)); experiment: Trypanosoma cruzi tyrosyl tRNA synthetase (TcYRS) SOP; assay type: functional; settings: 30 µM
[8] = target: Chromo domain-containing protein 1 (Saccharomyces cerevisiae (strain ATCC 204508 / S288c) (Baker's yeast)) (UniProt P32657); experiment: ScCHD-1 Enzyme Inhibition Assay; assay type: functional; settings: 30 µM; further: in the data most compounds retested in dose-response had high values
Chromo domain-containing protein 1 (Saccharomyces cerevisiae (strain ATCC 204508 / S288c) (Baker's yeast)), sequence (P32657 whole entry, the tested form may be a part): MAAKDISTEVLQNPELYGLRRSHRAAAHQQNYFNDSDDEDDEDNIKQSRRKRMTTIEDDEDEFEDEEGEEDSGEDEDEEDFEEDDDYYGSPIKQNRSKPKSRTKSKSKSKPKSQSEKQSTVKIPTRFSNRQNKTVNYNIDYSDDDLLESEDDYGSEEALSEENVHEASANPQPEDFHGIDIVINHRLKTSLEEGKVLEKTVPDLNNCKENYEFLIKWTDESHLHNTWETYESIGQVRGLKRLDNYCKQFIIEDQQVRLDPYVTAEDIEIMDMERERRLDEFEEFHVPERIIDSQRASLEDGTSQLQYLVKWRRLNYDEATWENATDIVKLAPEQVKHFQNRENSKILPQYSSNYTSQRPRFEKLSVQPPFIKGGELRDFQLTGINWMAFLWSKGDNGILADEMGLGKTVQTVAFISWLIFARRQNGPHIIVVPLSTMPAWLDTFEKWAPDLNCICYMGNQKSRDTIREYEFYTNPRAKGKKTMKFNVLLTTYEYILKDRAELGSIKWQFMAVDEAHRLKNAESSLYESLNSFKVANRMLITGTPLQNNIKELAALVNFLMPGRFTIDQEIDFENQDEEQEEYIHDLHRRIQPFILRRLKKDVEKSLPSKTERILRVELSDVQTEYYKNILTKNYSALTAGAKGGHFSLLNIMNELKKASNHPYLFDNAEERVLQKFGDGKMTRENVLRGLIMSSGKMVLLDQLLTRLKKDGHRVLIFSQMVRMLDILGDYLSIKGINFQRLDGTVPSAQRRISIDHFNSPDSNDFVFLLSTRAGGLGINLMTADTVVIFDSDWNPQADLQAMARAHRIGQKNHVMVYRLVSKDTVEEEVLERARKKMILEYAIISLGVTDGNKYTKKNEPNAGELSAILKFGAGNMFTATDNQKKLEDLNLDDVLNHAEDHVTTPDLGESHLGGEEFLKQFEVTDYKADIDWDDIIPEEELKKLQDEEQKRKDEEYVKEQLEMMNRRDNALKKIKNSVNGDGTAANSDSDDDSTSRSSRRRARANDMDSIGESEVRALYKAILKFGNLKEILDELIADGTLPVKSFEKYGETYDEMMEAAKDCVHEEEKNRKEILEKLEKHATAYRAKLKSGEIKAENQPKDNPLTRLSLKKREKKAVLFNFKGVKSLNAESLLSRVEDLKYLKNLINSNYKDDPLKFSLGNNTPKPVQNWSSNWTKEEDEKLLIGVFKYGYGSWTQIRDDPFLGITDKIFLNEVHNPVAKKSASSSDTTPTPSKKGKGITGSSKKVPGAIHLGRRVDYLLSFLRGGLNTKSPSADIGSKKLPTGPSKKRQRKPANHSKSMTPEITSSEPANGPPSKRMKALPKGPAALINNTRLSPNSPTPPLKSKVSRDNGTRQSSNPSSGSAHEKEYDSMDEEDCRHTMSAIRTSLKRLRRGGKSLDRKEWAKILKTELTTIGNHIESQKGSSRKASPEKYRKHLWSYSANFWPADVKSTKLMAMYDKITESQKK

Compound	Percent Effect [1] [%]	Percent Effect [2] [%]	Percent Effect [3] [%]	Percent Effect (Trypanosoma cruzi) [%]	Percent Effect [4] [%]	Percent Effect [5] [%]	Percent Effect (Homo sapiens) [%]	Percent Effect [6] [%]	Percent Effect [7] [%]	Percent Effect [8] [%]
Cn1cc(CN2CCOCC3(C2)CN(c2ccccc2)C(=O)CO3)cn1 (stereo not given)	-5.71	9.09	-4.81	-1.85	0	5.03	-7.25	6.84	10.3	-1.15
c1ccc2cc(OCCN3CCn4c(nnc4C4CC4)C3)ccc2c1	-5.63	-18.7	-1.64	1.61	-5.32	4.33	-7.36	1.58	-10.3	-10.9
COc1ccc(C(C)NC(=O)NCCCn2cncn2)cc1F (stereo not given)	-2.93	16	2.65	-0.602	1.77	8.57	-15.1	6.84	17.9	-9.21
CCOCC1CC2(CCN(C(=O)c3ccccc3F)CC2)CO1 (stereo not given)	-6.56	6.49	-7.4	-3.41	-7.29	-0.794	-3.95	2.63	7.69	-0.095
CCn1cc(CN(C)S(=O)(=O)c2cnn(CC)c2C)c(C)n1	39.4	14.7	-2.08	-0.986	3.1	15.3	39.3	2.12	10	-20.5
Cc1ncccc1NC(=O)C1=NOC2(CCN(Cc3nccs3)C2)C1 (stereo not given)	-7.98	-14.3	2.46	-0.682	4.45	17.7	-6.55	6.84	15.4	5.53
CC(C(=O)Nc1ncccn1)N1CCCN(c2nccs2)CC1 (stereo not given)	-0.557	15.4	-8.35	-7.04	2.05	14.8	22.9	4.31	1.21	-2.28
COCCc1noc(CN2CCCC2Cn2cc(C)cn2)n1 (stereo not given)	-1.35	8	1.3	3.21	-7.98	3.31	-1.19	0.526	7.69	-7.63
Cc1nc(C)n(CC2CCCN2Cc2ccn(-c3ccccc3)n2)n1 (stereo not given)	0.0578	-20.8	13.8	0.933	-4.3	4.04	3.86	4.9	16.5	-7.02
Cc1ccsc1C(=O)N1Cc2ccccc2C2(CCN(C)CC2)C1	-4.41	-1.3	-5.71	-5.55	-2.02	5.56	-24.7	1.58	2.56	-2.8
COC(=O)COc1nc(CC(C)C)c2c(c1C#N)CCCC2	-4.25	2.7	-5.64	-7.86	-5.94	10.6	38.2	-2.66	4.88	-4.12
O=S(=O)(CCNC1CCc2ncnn2C1)c1ccccc1 (stereo not given)	-0.316	0	9.36	0.746	-1.43	5.09	0.944	1.96	4.71	5.51
CC1CCCCN1C(=O)CN1CCN(c2ccc3nncn3n2)CC1 (stereo not given)	-3.43	15.4	1.72	7.42	-0.82	11.3	6.75	6.22	13.2	-7.79
Cc1noc(C2CCN(Cc3cc(=O)n(C)c(=O)n3C)CC2)n1	-4.76	16	3.89	0.602	0	13.2	15.2	3.68	12.8	-9.16
O=C1C(NCc2nnc3n2CCCC3)CCN1CC(F)(F)F (stereo not given)	-2.08	2.56	-21.5	8.73	-2.05	1.79	4.98	1.44	8.43	-0.359
COc1ccc(OC)c(C2CCN(Cc3nc(C)n4ccccc34)C2)c1 (stereo not given)	-4.56	-2.7	16.9	2.81	17.1	17.8	17.9	13.3	26.8	-3.48
Cc1nccn1-c1cccc(C2CCCN(C(=O)c3cc[nH]n3)C2)n1 (stereo not given)	0.661	25.3	-9.09	0.395	-3.98	17.9	32.9	1.06	10	-7.28
Cc1nc(C2CCCN(C(=O)COCc3ccccc3Cl)C2)no1 (stereo not given)	1.44	-8	4.56	-1.81	6.21	-7.72	10.8	-1.58	-5.13	3.49
Cn1cnc2c1CCN(Cc1cccc(OCC(N)=O)c1)C2	-0.391	15.4	-8.42	7.42	2.46	15.3	23.1	3.35	18.1	-7.71
